From PubChem BioAssay (NCI) come the findings set out here.

Assay [1] is described as follows: NCI Yeast Anticancer Drug Screen. Data for the rad50 strain (AID 155).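 Note: 0% = growth of vehicle-only cultures of the same strain.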 As to conditions: S. cerevisiae rad50 strain growth inhibition, stronger effect = higher value. An outline of the steps: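 DNA repair mutant yeast, compound exposure, growth read-out; inhibition is taken relative to vehicle.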
The nature of assay [2]: NCI Yeast Anticancer Drug Screen. Data for the mec2-1 strain (AID 157). To be noted: S. cerevisiae mec2-1 strain, stronger effect = higher value. An outline of the steps: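 Growth inhibition is read against vehicle-treated controls after compound exposure of the mec2-1 yeast strain, which is defective in DNA damage repair or cell cycle control.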
Assay [3] in a line: NCI Yeast Anticancer Drug Screen. Data for the sgs1 mgt1 strain (AID 161).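 Note: 0% = growth of cultures given vehicle only.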 As to conditions: S. cerevisiae sgs1 mgt1 strain, stronger effect = higher value. A digest of the protocol: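 Yeast cells carrying a defined DNA-repair defect were exposed to test compounds. Growth inhibition was measured relative to vehicle-treated controls.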
Assay [4] is described as follows: NCI Yeast Anticancer Drug Screen. Data for the cln2 rad14 strain (AID 165).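 Note: 0% = growth equal to vehicle treated cultures.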 To be noted: S. cerevisiae cln2 rad14 strain, stronger effect = higher value. A digest of the protocol:
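Growth inhibition, relative to vehicle-treated controls, is the read-out. The test organism is a yeast strain with defined genetic alterations, cln2 rad14.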

Assay [5] can be described thus: NCI Yeast Anticancer Drug Screen. Data for the bub3 strain (AID 167). As to conditions: S. cerevisiae bub3 mutant strain, stronger effect = higher value. An outline of the steps:
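In this screen, a yeast mutant lacking normal mitotic checkpoint function is challenged with compound. Relative growth versus vehicle gives the inhibition value.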

Assay [6] in a line: NCI Yeast Anticancer Drug Screen. Data for the mlh1 rad18 strain (AID 175). As to conditions: S. cerevisiae mlh1 rad18 strain growth inhibition, stronger effect = higher value. A digest of the protocol: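 Cells of a genetically altered yeast strain, deficient in DNA damage repair, were treated with compound. Their growth was then compared with that of vehicle-treated cultures to give inhibition.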

The mark [7] stands for this setting: at 5.0 µM (retest, dose inferred, filed as 0.5).
The mark [8] stands for this setting: at 50.0 µM (retest, dose inferred, filed as 5.0).

The panel holds about 79,000 compounds, 15% with a hit somewhere; the sample as a whole holds those more often. A number with no mark means an inactive call. Active and inactive are the calls of the source. Cut-off read from the data, not from the text of the source: active = growth inhibition above about 70%; inactive = the rest.

In the case of `CCCSc1ncnc2nc(C)[nH]c12`, the growth inhibition in assay [1] (setting [7]) was -1%; in assay [1] (setting [8]) it was -1%; in assay [1] (at 50.0 µM) it was 6.9%; in assay [2] (setting [7]), 3%; in assay [2] (setting [8]), -7%; in assay [2] (at 50.0 µM) it was -14.5%. Moreover, the growth inhibition in assay [3] (setting [7]) was -2%; in assay [3] (setting [8]), -3%; in assay [3] (at 50.0 µM), 2.25%; in assay [4] (setting [7]) it was 0%; in assay [4] (setting [8]) it was -1%; in assay [4] (at 50.0 µM), 39.6%. Further, the growth inhibition in assay [5] (setting [7]) is -1%; in assay [5] (setting [8]), -6%; in assay [5] (at 50.0 µM), 1.85%; in assay [6] (setting [7]) it was 0%; in assay [6] (setting [8]), 0%; in assay [6] (at 50.0 µM), -8.25%.

As to `CN(C)CC(CN1CCCC1)C(=O)c1ccccc1` (configuration not stated), the growth inhibition in assay [1] (setting [7]) is 13%; in assay [1] (setting [8]), 24%; in assay [1] (at 50.0 µM) it was 56.6%; in assay [2] (setting [7]), -2%; in assay [2] (setting [8]), 36%; in assay [2] (at 50.0 µM), 41.4%. Moreover, the growth inhibition in assay [3] (setting [7]) was 13%; in assay [3] (setting [8]), 32%; in assay [3] (at 50.0 µM), 66.5%; in assay [4] (setting [7]) it was 26%; in assay [4] (setting [8]), 33%; in assay [4] (at 50.0 µM), 11.2%. Further, the growth inhibition was 6% in assay [5] (setting [7]); 39% in assay [5] (setting [8]); 65.5% in assay [5] (at 50.0 µM); 15% in assay [6] (setting [7]); 32% in assay [6] (setting [8]); 75.2% (active) in assay [6] (at 50.0 µM).

As to `Cc1cccc(Cl)c1NC(=S)Nc1cccc(C(F)(F)F)c1`, the growth inhibition in assay [1] (setting [7]) is -4%; in assay [1] (setting [8]) it was 2%; in assay [1] (at 50.0 µM), 88.8% (active); in assay [2] (setting [7]), 2%; in assay [2] (setting [8]), 8%; in assay [2] (at 50.0 µM) it was 89.4% (active). Besides, the growth inhibition was 10% in assay [3] (setting [7]); 1% in assay [3] (setting [8]); 92.3% (active) in assay [3] (at 50.0 µM); 24% in assay [4] (setting [7]); 23% in assay [4] (setting [8]); 88.3% (active) in assay [4] (at 50.0 µM). Further, the growth inhibition was 20% in assay [5] (setting [7]); 9% in assay [5] (setting [8]); 89.6% (active) in assay [5] (at 50.0 µM); -21% in assay [6] (setting [7]); 17% in assay [6] (setting [8]); 86.2% (active) in assay [6] (at 50.0 µM).

Take `O=[N+]([O-])c1ccccc1CC(c1c[nH]c2ccccc12)c1c[nH]c2ccccc12`: the growth inhibition in assay [1] (setting [7]) was 0%; in assay [1] (setting [8]) it was 73% (active); in assay [1] (at 50.0 µM), 86% (active); in assay [2] (setting [7]) it was -1%; in assay [2] (setting [8]), 74% (active); in assay [2] (at 50.0 µM), 80.7% (active). The growth inhibition was -2% in assay [3] (setting [7]); 70% (active) in assay [3] (setting [8]); 82.9% (active) in assay [3] (at 50.0 µM); 1% in assay [4] (setting [7]); 80% (active) in assay [4] (setting [8]); 78.9% (active) in assay [4] (at 50.0 µM). Moreover, the growth inhibition is -1% in assay [5] (setting [7]); 80% (active) in assay [5] (setting [8]); 55.8% in assay [5] (at 50.0 µM); 1% in assay [6] (setting [7]); 81% (active) in assay [6] (setting [8]); 87.3% (active) in assay [6] (at 50.0 µM).

For the compound `O=C1c2cccc3cc4ccccc4c(c23)C(=O)N1CCCNCCNCCCN1C(=O)c2cccc3cc4ccccc4c(c23)C1=O`, the growth inhibition was 94% (active) in assay [1] (setting [7]); 98% (active) in assay [1] (setting [8]); 90.1% (active) in assay [1] (at 50.0 µM); 96% (active) in assay [2] (setting [7]); 98% (active) in assay [2] (setting [8]); 85.2% (active) in assay [2] (at 50.0 µM). For the same compound, the growth inhibition was 96% (active) in assay [3] (setting [7]); 98% (active) in assay [3] (setting [8]); 86.5% (active) in assay [3] (at 50.0 µM); 83% (active) in assay [4] (setting [7]); 98% (active) in assay [4] (setting [8]); 88% (active) in assay [4] (at 50.0 µM). The growth inhibition was 98% (active) in assay [5] (setting [7]); 98% (active) in assay [5] (setting [8]); 87.8% (active) in assay [5] (at 50.0 µM); 94% (active) in assay [6] (setting [7]); 97% (active) in assay [6] (setting [8]); 91% (active) in assay [6] (at 50.0 µM).

On to `CCOC(=O)C1=NNC(C(=O)c2ccccc2)C1c1ccccc1` (configuration not stated), for which the growth inhibition is 3% in assay [1] (setting [7]); 49% in assay [1] (setting [8]); 33.2% in assay [1] (at 50.0 µM); 10% in assay [2] (setting [7]); 55% in assay [2] (setting [8]); 19.6% in assay [2] (at 50.0 µM). For the same compound, the growth inhibition in assay [3] (setting [7]) was 20%; in assay [3] (setting [8]), 83% (active); in assay [3] (at 50.0 µM), 81.2% (active); in assay [4] (setting [7]), 4%; in assay [4] (setting [8]) it was 19%; in assay [4] (at 50.0 µM), -20.3%. The growth inhibition in assay [5] (setting [7]) is 8%; in assay [5] (setting [8]), 40%; in assay [5] (at 50.0 µM), 81.8% (active); in assay [6] (setting [7]) it was 12%; in assay [6] (setting [8]) it was 82% (active); in assay [6] (at 50.0 µM), 68.8%.

With `C[C@]12CC[C@H](O)CC1=CC[C@@H]1C2CC[C@]2(C)NC(=O)CCC12` (some centres not stated), the growth inhibition was -4% in assay [1] (setting [7]); 0% in assay [1] (setting [8]); 46.9% in assay [1] (at 50.0 µM); 1% in assay [2] (setting [7]); 4% in assay [2] (setting [8]); 40.8% in assay [2] (at 50.0 µM). Moreover, the growth inhibition is -2% in assay [3] (setting [7]); 16% in assay [3] (setting [8]); 82.8% (active) in assay [3] (at 50.0 µM); 1% in assay [4] (setting [7]); 0% in assay [4] (setting [8]); 53% in assay [4] (at 50.0 µM). The growth inhibition was 3% in assay [5] (setting [7]); 4% in assay [5] (setting [8]); 39.3% in assay [5] (at 50.0 µM); -3% in assay [6] (setting [7]); 1% in assay [6] (setting [8]); 76% (active) in assay [6] (at 50.0 µM).

Regarding `COc1ccnc2c1C(=O)c1nc3ccccc3c3ccnc-2c13`, the growth inhibition is 14% in assay [1] (setting [7]); 89% (active) in assay [1] (setting [8]); 81.2% (active) in assay [1] (at 50.0 µM); -9% in assay [2] (setting [7]); 83% (active) in assay [2] (setting [8]); 79.8% (active) in assay [2] (at 50.0 µM). The growth inhibition in assay [3] (setting [7]) was 9%; in assay [3] (setting [8]), 83% (active); in assay [3] (at 50.0 µM), 81.5% (active); in assay [4] (setting [7]) it was 2%; in assay [4] (setting [8]), 88% (active); in assay [4] (at 50.0 µM), 80.8% (active). The growth inhibition in assay [5] (setting [7]) was -15%; in assay [5] (setting [8]), 86% (active); in assay [5] (at 50.0 µM), 81% (active); in assay [6] (setting [7]), 23%; in assay [6] (setting [8]) it was 92% (active); in assay [6] (at 50.0 µM), -21.9%.

Turning to `O=C(OCc1ccccc1CN1CCOCC1)c1cccc(Br)c1`, the growth inhibition was 2% in assay [1] (setting [7]); 32% in assay [1] (setting [8]); 43.5% in assay [1] (at 50.0 µM); -4% in assay [2] (setting [7]); 3% in assay [2] (setting [8]); 9.4% in assay [2] (at 50.0 µM). Besides, the growth inhibition was -4% in assay [3] (setting [7]); 82% (active) in assay [3] (setting [8]); 82.8% (active) in assay [3] (at 50.0 µM); -5% in assay [4] (setting [7]); -3% in assay [4] (setting [8]); -4.15% in assay [4] (at 50.0 µM). Also, the growth inhibition was 2% in assay [5] (setting [7]); 42% in assay [5] (setting [8]); 52.2% in assay [5] (at 50.0 µM); 21% in assay [6] (setting [7]); 40% in assay [6] (setting [8]); 6.65% in assay [6] (at 50.0 µM).
